Measured values reported in PubChem BioAssay (NCI).
Compounds without any hit were thinned out: in the full panel of roughly 83,000, 20% have a hit.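 Method: cells in 96-well plates; compound added at one concentration; 48 h incubation; percent growth measured; values under 10 scored active.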 Active and inactive are the calls of the source.

Legend:
Experiment in all cases: NCI-60 one-dose screen, 48 h (100 = growth as untreated, 0 = no growth, -100 = all killed)
Conditions in all cases: 10 µM unless noted
[1] = tested on: HCT-15 colon
[2] = tested on: HT29 colon
[3] = tested on: SNB-75 CNS
[4] = tested on: SNB-19 CNS
[5] = tested on: U251 CNS
[6] = tested on: PC-3 prostate
[7] = tested on: SK-MEL-5 melanoma
[8] = tested on: UACC-62 melanoma
[9] = tested on: LOX IMVI melanoma
[10] = tested on: SK-MEL-28 melanoma
[11] = tested on: SK-MEL-2 melanoma
[12] = tested on: EKVX NSCLC
[13] = tested on: SN12C renal
[14] = tested on: UO-31 renal
[15] = tested on: TK-10 renal
[16] = tested on: ACHN renal
[17] = tested on: CAKI-1 renal
[18] = tested on: A498 renal
[19] = tested on: CCRF-CEM leukemia
[20] = tested on: MOLT-4 leukemia

Measured: growth

CCOC(=O)Cc1cc(Br)c(OCc2ccccc2)c(Br)c1
inactive: [1] 88.7% | [2] 99% | [3] 87.3% | [4] 97.9% | [5] 90.2% | [6] 84.1% | [7] 104% | [8] 70.8% | [9] 87.6% | [10] 106% | [11] 94.8% | [12] 90.9% | [13] 88.9% | [14] 80.5% | [15] 96.8% | [16] 92% | [17] 77.2% | [18] 109% | [19] 95.4% | [20] 77.2%

COc1cnc2c(c1)C(=O)c1c-2n(CCCN2CCN(C)CC2)c(=O)c2cc(Cl)ccc12
inactive: [1] 41.8% | [3] 38.7% | [4] 46.3% | [5] 45.4% | [6] 40.5% | [7] 65.4% | [9] 38.2% | [11] 32.3% | [12] 51.5% | [13] 43% | [14] 40.1% | [15] 48.5% | [16] 18.4% | [17] 45.3%
active: [2] -60.6% | [8] -49% | [10] -53.8% | [18] -4.26% | [19] -14.6% | [20] -36.6%

COc1cc(/C=C\c2cc(/C=C\c3ccc(O)c(OC)c3)n(C(=O)Nc3ccc(C(F)(F)F)cc3)n2)ccc1O
inactive: [1] 25.5% | [3] 71.8% | [4] 48.7% | [6] 38% | [7] 35.4% | [8] 31.1% | [10] 58% | [11] 84.5% | [12] 61.3% | [13] 36.9% | [14] 42.9% | [15] 77.7% | [16] 65.8% | [17] 55% | [18] 108% | [20] 11.1%
active: [2] 3.5% | [5] 9.71% | [9] 9.11% | [19] 3.42%

c1ccc2c(N=NSc3ncnc4nc[nH]c34)c3ccccc3nc2c1
active: [1] -7.02% | [2] 0.967% | [3] 2.72% | [5] 8.63% | [6] -1.78% | [7] -59.4% | [8] -38.7% | [9] -46.6% | [10] -37.6% | [11] -23.6% | [13] 4.81% | [14] 4.86% | [16] -27.8% | [18] -8% | [19] -4.86% | [20] -17.4%
inactive: [4] 12.3% | [12] 16.7% | [15] 36.4% | [17] 19.7%

O=C(CSc1nc2c(n1Nc1ccccc1)-c1ccccc1SC2)Nc1nccs1
inactive: [1] 87.5% | [2] 102% | [3] 69.7% | [4] 99.4% | [5] 93.8% | [6] 78.8% | [7] 101% | [8] 83.3% | [9] 97.1% | [10] 112% | [11] 102% | [12] 89.3% | [13] 95.3% | [14] 63.1% | [15] 120% | [16] 95.2% | [17] 73.7% | [18] 77% | [19] 84.5% | [20] 82.5%

COc1ccc(CNc2c3ccccc3nc3ccc(OC)cc23)cc1
active: [1] 5.34% | [2] -2.9% | [6] 5.53% | [9] -75.1% | [14] 6.24% | [18] -5.96% | [20] -0.147%
inactive: [3] 27.4% | [4] 22.7% | [5] 16.1% | [7] 11.1% | [8] 42.6% | [10] 41.3% | [11] 40.9% | [12] 24.2% | [13] 20.8% | [15] 33.6% | [16] 10.2% | [17] 19.9% | [19] 19.4%

c1ccc(-c2nnn(-c3ccccc3)n2)cc1
inactive: [1] 114% | [2] 104% | [3] 90.4% | [4] 101% | [5] 99.1% | [6] 103% | [7] 104% | [8] 94.1% | [9] 116% | [10] 110% | [11] 94.7% | [12] 93.2% | [13] 103% | [14] 81.3% | [15] 147% | [16] 105% | [17] 92.9% | [18] 119% | [19] 95.2% | [20] 91.2%

COc1ccc(C(=O)C(CN(C)C)c2ccc(OC)cc2)cc1 (stereo not given)
active: [19] 3.8%
inactive: [1] 30.4% | [2] 13.2% | [3] 64.7% | [4] 90.7% | [5] 69.2% | [6] 39.1% | [7] 95.5% | [8] 32.1% | [9] 31.3% | [10] 79% | [11] 75.1% | [12] 90.7% | [13] 62.5% | [14] 67.9% | [15] 52% | [16] 54.1% | [17] 73.9% | [18] 64.4% | [20] 52.9%

Nc1nc(NC2CC2)cc(-c2cccc(Cl)c2Cl)n1
inactive: [1] 25% | [2] 13.6% | [3] 39.2% | [4] 59.1% | [5] 39.1% | [6] 64.6% | [7] 46.5% | [8] 36.1% | [9] 40.7% | [10] 68.7% | [11] 14.3% | [12] 71.9% | [13] 59.6% | [14] 71.7% | [15] 87.3% | [16] 75.1% | [17] 58.5% | [18] 47.7% | [19] 62.3% | [20] 28.4%

C=CCOC(=O)C1=C(C)NC2=C(C(=O)CCC2)C1c1ccc(F)cc1 (stereo not given)
inactive: [1] 105% | [2] 101% | [3] 80.3% | [4] 85.2% | [5] 97.8% | [6] 90.1% | [7] 98.8% | [8] 80.6% | [9] 97.1% | [10] 101% | [11] 101% | [12] 102% | [13] 92.1% | [14] 76.1% | [15] 111% | [16] 89.6% | [17] 84.7% | [18] 99.3% | [19] 98.1% | [20] 93.6%

CCCCOc1nc2ccccc2cc1/C=C/c1cc(/C=C/c2cc3ccccc3nc2OCCCC)n(-c2ccccc2)n1
inactive: [1] 116% | [2] 93.5% | [3] 82.5% | [4] 97.3% | [5] 99% | [6] 93.1% | [7] 101% | [8] 81.3% | [9] 95.9% | [10] 114% | [11] 101% | [12] 105% | [13] 95.3% | [14] 75.2% | [15] 119% | [16] 103% | [17] 88.3% | [18] 95.9% | [19] 101% | [20] 99%

CCCCCCCOc1cccc(/C=C2\N=C3SCCCN3C2=O)c1
inactive: [1] 87.5% | [2] 88.9% | [3] 91.2% | [4] 92.8% | [5] 91.1% | [6] 85.3% | [7] 90.1% | [8] 79.6% | [9] 96.2% | [10] 100% | [11] 95.5% | [12] 92.7% | [13] 94.1% | [14] 78.7% | [15] 96.2% | [16] 96.4% | [17] 94.4% | [18] 94.6% | [19] 111% | [20] 100%

CCCCCCCCCCCCCCCCCC1=NCCN1CCO
active: [9] -47.2%
inactive: [1] 61.7% | [2] 61.5% | [3] 80.6% | [4] 95.5% | [5] 75.6% | [6] 63.6% | [7] 106% | [8] 92% | [10] 89.4% | [11] 88.9% | [12] 78.2% | [13] 86% | [14] 48.7% | [15] 87.9% | [16] 60.7% | [17] 55.7% | [18] 106% | [19] 53.9% | [20] 30.3%

Cc1ccc(NC(=O)c2sc3nc4c(cc3c2N)C(=O)CCC4)cc1Cl
inactive: [1] 97.3% | [2] 97.5% | [3] 110% | [4] 114% | [5] 97.9% | [6] 104% | [7] 102% | [8] 108% | [9] 99.2% | [10] 108% | [11] 112% | [12] 86.2% | [13] 119% | [14] 111% | [15] 96.5% | [16] 109% | [17] 85.9% | [18] 97.9% | [19] 104% | [20] 108%

CC(C)(c1ccccc1)c1cc(O)c(C(C)(C)c2ccccc2)cc1O
active: [18] 8.74% | [20] -17.8%
inactive: [1] 21.3% | [2] 15.8% | [3] 43.5% | [4] 37.8% | [5] 36.5% | [6] 16.9% | [7] 11.3% | [8] 20.6% | [9] 32.7% | [10] 53.2% | [11] 10.4% | [12] 33% | [13] 22.4% | [14] 17.2% | [15] 36.1% | [16] 44% | [17] 31.6% | [19] 15.3%

CC(C)CCSc1nc(-c2ccc(F)cc2)c(C#N)c(N2CCCCC2)n1
inactive: [1] 97.7% | [2] 83.2% | [3] 94.2% | [4] 102% | [5] 93.6% | [6] 89.2% | [7] 95.8% | [8] 70.3% | [9] 93% | [10] 96.3% | [11] 85.7% | [12] 97.2% | [13] 107% | [14] 80.4% | [15] 97.4% | [16] 91.8% | [17] 75.6% | [18] 88% | [19] 89.9% | [20] 70%
